# Results filed as inconclusive are left out. Where a call stands in place of a potency, no number is given. Active and inactive are the calls of the source. Calls follow the shape of the dose curve; as a rule, active = well fitted cell-killing curve with a large enough effect; inconclusive = small, poorly fitted or top-dose-only effect, or effect the other way; inactive = no such curve, though single readings can be large or run the other way.
# Experiment: Quantitative highthroughput screen to assess conditional lethalithy of SEM cells grown in RPMI1640 with dialyzed fetal bovine serum (RPMI+ds) (AID 1963884); also: nearly all actives have a fitted effect of over 35% in size
# Settings: SEM B-ALL cells, RPMI+dialyzed FBS, CellTiter-Glo viability, 48 h; series mostly up to 45.8 µM
# Excerpt: Assay Provider: Jason Cantor Ph.D.
# Department of Biochemistry
# University of Wisconsin-Madison, Madison, WI, USA
# Chemical screening studies have identified drug sensitivities across hundreds of cancer cell lines but most putative therapeutics fail to translate. Discovery and development of drug candidates in models that more accurately reflect nutrient levels in human blood is a major challenge. Here we performed high-throughput screens in conventional versus Human Plasma-Like Medium (HPLM) to identify compounds that were "missed" when screening using the artificial culture condition. Sets of conditional anticancer compounds spanned phases of clinical development and included non-oncology drugs were assessed. […] We also traced conditional phenotypes for several chemotherapeutics to availability of HPLM-specific metabolites and confirmed others for compounds whose reported targets are encoded by nonessential genes. Our findings establish generalizable strategies for exploiting conditional lethality in HPLM to reveal therapeutic candidates and mechanisms of action in cancer cells.
# Described herein are the results of each viability screens against three cell lines: NOMO1 (an acute myeloid leukemia cell line); P12-Ichikawa (a T-cell acute lymphoblastic leukemia); and SEM (a B-cell ALL). Each assay was screened using 3 different cell culture media: homemade human plasma-Like medium with 10% dialyzed fetal bovine serum (HPLM+ds); RPMI1640 with 10% untreated FBS and 5mM glucose (RPMI+s); and RPMI1640 with 10% dialyzed fetal bovine serum and 5 mM glucose (RPMI+ds).
# PROTOCOL TABLE (as described by Inglese J, Shamu CE and Guy RK. 2007)
# SEQUENCE No. (e.g., 1, 2, 3, etc.); […] (e.g., Cells, Incubation, Reagent, etc.); VALUE and DESCRIPTION.
# 1; Cells; 5 uL; white, solid bottom 1536-well Greiner assay plate.
# 2; Compounds; 23 nL; Kalypsis pin tool (Wako USA) equipped with a 1536-well pin head to transfer to the assay plates.
# 3; Incubation; 48 hours; 37C incubation.
# 4; Reagent; 3 uL; CellTiter Glo (Promega).
# 5; Incubation; 5 min, room temperature
# 6; Detection; Luminescence, Viewlux PerkinElmer.
# NOTES (numbers refer to Sequence numbers above)
# 1. Briefly, 5 ul of cell reagent was dispensed using a Multidrop Combi Dispenser. The NOMO1 and SEM cells were plated at 500 cells/well and the P12-Ichikawa line at 1000 cells/well.
# 2. After seeding the cells, 23 nL of MIPE 4.1 library compounds (in DMSO) were added to each plate using a Kalypsys 1536 Pintool dispenser. Bortezomib at final concentration of […] and DMSO were added to each plate as positive and negative controls respectively. For each screen, MIPE 4.1 compounds were added over an eleven-point concentration range […] in 3-fold dilutions.
# 3. Each plate was covered with a stainless steel gasketed lid to prevent evaporation and incubated for 48 hour at 37C, 95% relative humidity, and 5% CO2.
# 4-5. Three microliter CellTilter-GloTM luminescent substrate mix (Promega) reagent was added to the assay plate and incubated at room temperature for 5 min.
# 6. The luminescence signal was measured using a ViewLux (PerkinElmer) multiplate reader with a 2 second exposure time per plate. Data for each compound were normalized as percent viability such that measurements for DMSO and the empty well controls in each plate were defined as 100% and 0%, respectively.
# Potency is read from the fitted curve at half-maximal effect.
row,SMILES,Potency
1,CCN1C[C@]2(OC(=O)c3ccccc3NC(C)=O)CC[C@H](OC)[C@@]34[C@H]5CC6[C@@H](OC)C[C@](O)(C(C[C@@H]23)[C@@H]14)[C@@]5(O)[C@@H]6OC,inactive
2,CCN1CCN(C(=O)Cc2ccc(Nc3ncc(F)c(Nc4ccc(C(=O)Nc5ccccc5Cl)cc4)n3)cc2)CC1,4690 nM (active)
3,CC1=C(O)C(=O)C=C2C1=CC=C1[C@@]2(C)CC[C@@]2(C)[C@@H]3C[C@](C)(C(=O)O)CC[C@]3(C)CC[C@]12C,1870 nM (active)
4,NC1=NC(=O)N2CC12 (stereo not given),2960 nM (active)
5,COc1cc(OC)c(OC)cc1C=O,inactive
6,Cc1nc(-c2ccc(-c3ccc(C(=O)N4CCc5cc6c(cc54)C4(CCN(C)CC4)CO6)cc3)c(C)c2)no1,inactive
7,O=C1C=CC[C@@H]2[C@H]3CCCN4CCC[C@@H](CN12)[C@@H]34,inactive
8,Cc1cccc(C)c1NC(=O)CN1CCCC1=O,inactive
9,Oc1ccc2c3c1O[C@H]1c4[nH]c5c(c4C[C@@]4(O)[C@@H](C2)N(CC2CC2)CC[C@]314)C[C@@]1(O)[C@H]2Cc3ccc(O)c4c3[C@@]1(CCN2CC1CC1)[C@H]5O4,inactive
10,CN(C)[C@@H]1C(=O)C(C(N)=O)=C(O)[C@@]2(O)C(=O)C3=C(O)c4c(O)cccc4[C@@](C)(O)[C@H]3[C@H](O)[C@@H]12,inactive
11,CN(C)[C@@H]1C(=O)C(C(N)=O)=C(O)[C@@]2(O)C(=O)C3=C(O)c4c(O)cccc4[C@@](C)(O)[C@H]3C[C@@H]12,inactive
12,CC(=O)N(C)c1cccc(-c2ccnc3c(C(=O)c4cccs4)cnn23)c1,inactive
13,C[C@@H]1CC[C@H]2[C@@H](C)C(=O)O[C@@H]3O[C@@]4(C)CC[C@H]1[C@]32OO4,inactive
14,CC(C)(O)C(=O)Nc1ccc([N+](=O)[O-])c(C(F)(F)F)c1,inactive
15,CCN(CC)C(=O)c1ccc(C2=CC3(CCNCC3)Oc3cccc(O)c32)cc1,inactive
16,C[C@]12CCC(=O)C=C1CC[C@@H]1[C@H]3CC[C@](C)(O)[C@@]3(C)CC[C@@H]12,inactive
17,N[C@@H](Cc1ccc(N(CCCl)CCCl)cc1)C(=O)O,2960 nM (active)
18,C#CC1(O)CCC2C3CCC4=CC(=O)CCC4(C)C3CCC21C (stereo not given),inactive
19,C[C@H]1CCCC=CC2C[C@H](O)C[C@@H]2[C@H](O)C=CC(=O)O1 (stereo not given in full),inactive
20,NCC1(CC(=O)O)CCCCC1,inactive

row,SMILES,Potency
1,O=S(=O)(F)Cc1ccccc1,inactive
2,NC1CC1c1ccccc1 (stereo not given),inactive
3,Clc1ccccc1C(c1ccccc1)(c1ccccc1)n1cccn1,inactive
4,CC(=CCCC1=CCC(C2=CC(=O)OC2O)OC1O)CCC1=C(C)CCCC1(C)C (stereo not given),inactive
5,C1=C2CCCN[C@H]2[C@@H]2C[C@H]1[C@@H]1CCCCN1C2,inactive
6,C=CCON=C(C[C@H]1O[C@@H]2O[C@]3(C)CC[C@@H]4[C@H](C)CC[C@@H]([C@H]1C)[C@@]24OO3)[C@H]1O[C@@H]2O[C@]3(C)CC[C@H]4[C@H](C)CC[C@@H]([C@@H]1C)[C@@]24OO3,935 nM (active)
7,O=C(NCC1CCOCC1)c1cnc(Nc2ccc(Cl)cc2Cl)nc1C(F)(F)F,inactive
8,C[C@@H]1C[C@@H]([C@H](O)CC2CC(=O)NC(=O)C2)C(=O)[C@@H](C)C1,590 nM (active)
9,C[C@@H]1[C@H](O)[C@@H](C)C=CC=CCCC=CC=CC=CC=C[C@H](O[C@H]2O[C@@H](C)[C@H](O)[C@@H](N)[C@@H]2O)CC2O[C@](O)(C[C@@H](O)[C@H](O)CC[C@@H](O)C[C@@H](O)C[C@@H](O)CC(=O)O[C@H]1C)C[C@H](O)[C@H]2C(=O)O,inactive
10,CNCC(O)c1ccc(O)cc1 (stereo not given),inactive
11,CCNC(=O)CC1N=C(c2ccc(Cl)cc2)c2cc(OC)ccc2-n2c(C)nnc21 (stereo not given),23500 nM (active)
12,COc1cc(C(=O)N2CC[C@@H](O)[C@@H](N)C2)cc2nc(-c3cc4ccccc4n3CC3CC3)n(C)c12,831 nM (active)
13,C[C@]12CC[C@H]3[C@@H](CC[C@@]45O[C@H]4C(O)=C(C#N)C[C@]35C)[C@H]1CC[C@H]2O,16600 nM (active)
14,CC=C(C)C(=O)O[C@H]1C(C)=C2[C@@H]3OC(=O)[C@@](C)(O)[C@@]3(O)[C@@H](OC(=O)CCC)C[C@](C)(OC(C)=O)[C@@H]2[C@@H]1OC(=O)CCCCCCC,33.2 nM (active)
15,COc1ccc2c(c[n+](C)c3c4cc5c(cc4ccc23)OCO5)c1OC,9350 nM (active)
16,O=P1(N(CCCl)CCCl)NCCCO1 (stereo not given),9350 nM (active)
17,C[C@]12Cc3cn[nH]c3C[C@@H]1CC[C@@H]1[C@H]2CC[C@@]2(C)[C@H]1CC[C@]2(C)O,inactive
18,C=C(C)[C@H]1Cc2c(ccc3c2O[C@@H]2COc4cc(OC)c(OC)cc4[C@@H]2C3=O)O1,3720 nM (active)
19,COc1ccc2c(c1OC)CN1CCc3cc4c(cc3C1C2)OCO4 (stereo not given),469 nM (active)
20,C[C@]12CC[C@H]3[C@@H](CCC4=CC(=O)CC[C@@]43C)[C@H]1CC[C@H]2OC(=O)CCC1CCCC1,inactive

# — PubChem BioAssay (NCATS)
